# Dicer processing – blocks human Dicer maturation of pre-miR-21 | Q9UPY3 | cat-ELCCA pre-miR-21 Dicer processing, chemiluminescence; hits give high values | z-score at 25 µM | 6% of 47,000 active | AID 1347074; in the data active = z-score above about 3, passing the limit was not always enough;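 note: plate controls were vehicle for no effect and no enzyme for full effect; higher signal means more uncleaved substrate so more Dicer inhibition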
# Target sequence (Q9UPY3 whole entry, looked up): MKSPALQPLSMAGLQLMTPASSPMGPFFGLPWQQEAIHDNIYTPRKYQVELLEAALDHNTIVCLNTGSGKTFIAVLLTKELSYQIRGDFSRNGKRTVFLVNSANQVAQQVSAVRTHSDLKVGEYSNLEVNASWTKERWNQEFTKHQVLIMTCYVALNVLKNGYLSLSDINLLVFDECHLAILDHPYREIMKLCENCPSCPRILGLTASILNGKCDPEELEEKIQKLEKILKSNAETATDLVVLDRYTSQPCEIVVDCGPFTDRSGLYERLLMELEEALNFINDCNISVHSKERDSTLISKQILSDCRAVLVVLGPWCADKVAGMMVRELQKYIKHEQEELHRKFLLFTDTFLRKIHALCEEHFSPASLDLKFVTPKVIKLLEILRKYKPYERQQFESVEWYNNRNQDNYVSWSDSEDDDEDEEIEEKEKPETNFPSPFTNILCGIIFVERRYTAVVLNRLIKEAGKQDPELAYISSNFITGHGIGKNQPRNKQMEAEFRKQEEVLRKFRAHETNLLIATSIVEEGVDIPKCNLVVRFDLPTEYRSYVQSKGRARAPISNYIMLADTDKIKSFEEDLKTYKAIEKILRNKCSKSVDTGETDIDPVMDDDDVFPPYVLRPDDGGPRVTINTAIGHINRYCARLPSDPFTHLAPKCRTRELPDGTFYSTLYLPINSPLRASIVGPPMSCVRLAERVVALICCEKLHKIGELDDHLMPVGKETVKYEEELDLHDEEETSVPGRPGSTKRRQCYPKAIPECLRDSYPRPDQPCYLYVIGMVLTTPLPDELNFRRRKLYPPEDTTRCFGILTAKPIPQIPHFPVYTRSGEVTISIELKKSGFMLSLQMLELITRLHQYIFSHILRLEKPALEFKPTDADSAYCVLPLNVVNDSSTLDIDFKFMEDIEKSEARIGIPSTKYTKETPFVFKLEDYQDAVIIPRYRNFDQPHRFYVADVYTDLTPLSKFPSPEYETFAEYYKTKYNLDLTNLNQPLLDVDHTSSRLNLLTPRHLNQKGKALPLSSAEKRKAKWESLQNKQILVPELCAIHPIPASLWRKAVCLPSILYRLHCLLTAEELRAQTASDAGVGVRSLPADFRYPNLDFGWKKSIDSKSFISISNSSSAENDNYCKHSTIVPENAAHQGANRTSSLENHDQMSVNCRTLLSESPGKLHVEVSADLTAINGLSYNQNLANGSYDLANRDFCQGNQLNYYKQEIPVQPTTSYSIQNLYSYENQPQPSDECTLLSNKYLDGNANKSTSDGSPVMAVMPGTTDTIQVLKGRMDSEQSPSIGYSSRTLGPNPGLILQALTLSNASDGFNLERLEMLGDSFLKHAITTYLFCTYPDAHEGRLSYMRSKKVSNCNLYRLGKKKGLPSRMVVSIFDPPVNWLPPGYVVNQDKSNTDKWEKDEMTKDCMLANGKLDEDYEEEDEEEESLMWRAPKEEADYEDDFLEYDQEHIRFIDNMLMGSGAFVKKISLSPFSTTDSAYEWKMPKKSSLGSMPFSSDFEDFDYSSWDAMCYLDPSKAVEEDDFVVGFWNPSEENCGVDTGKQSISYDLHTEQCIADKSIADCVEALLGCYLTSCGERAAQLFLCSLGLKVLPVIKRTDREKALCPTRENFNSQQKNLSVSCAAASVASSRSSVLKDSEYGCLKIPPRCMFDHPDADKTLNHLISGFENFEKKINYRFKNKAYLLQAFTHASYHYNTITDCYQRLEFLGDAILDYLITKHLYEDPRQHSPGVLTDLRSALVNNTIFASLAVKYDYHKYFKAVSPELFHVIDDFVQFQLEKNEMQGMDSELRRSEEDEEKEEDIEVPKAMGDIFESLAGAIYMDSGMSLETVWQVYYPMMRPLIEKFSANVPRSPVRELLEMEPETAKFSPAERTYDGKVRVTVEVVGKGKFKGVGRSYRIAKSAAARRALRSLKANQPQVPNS
# Starred values were filed as active, the others as inactive. The entries come from a sample that favours hits as a whole.
SMILES,Dicer processing
CCOC(=O)C1CCN(c2sccc2[N+](=O)[O-])CC1,0.88
CCN(CC)CCn1c(=O)c(Cc2ccc(OC)cc2)nc2ccccc21,-1.2
Cc1cc(Oc2ccnc3cc(Cl)ccc23)cc(C)c1Cl,-0.76
Cc1ccc2c(c1)C(=O)OC1(O)C3C4C=CC(C4)C3C(=O)N21 (stereo not given),1.9
COc1ccc2c(c1)CCCN2C(=O)c1sc2ccccc2c1Cl,-1.1
NNC(=O)c1ccc(Oc2ccc(C3SCCS3)cc2)o1,1.9
CCOC(=O)c1cnc2c(c(C)nn2C)c1Sc1ccc(Cl)cc1,-5.4
CCOc1ccc(C(Nc2ccccn2)c2ccc3ccc(C)nc3c2O)cc1 (stereo not given),-2.3
O=c1cc(Nc2ccc(F)cc2)c2ccccc2o1,1
COc1ccc(-c2nc(=S)c3c(n2CCCN(C)C)CC(C)(C)OC3)cc1,3.1*
COC(=O)C1=C(C)N(c2cc(C)cc(C)c2)C(=O)C1,3.6*
CCC1(c2cccc(OC)c2)CCCCNC1=O (stereo not given),1.4
COC(=O)C1=C(C)NC2=C(C(=O)CCC2)C1c1cc([N+](=O)[O-])c(C)s1 (stereo not given),-1.9
Cn1c(=O)c2c(nc(N/N=C/c3cccc(O)c3)n2Cc2ccccc2Br)n(C)c1=O,3.4*
Cc1nc(NC2=NCN(C(C)C)CN2)nc2ccccc12,-0.06
CC1CCC2C(=O)N(c3cccc4ccccc34)C(=O)C2C1 (stereo not given),0.07
O=C(O)c1coc2c1/C(=N/Nc1ccccc1)CCC2,-1
CN(C)c1ncnc(Oc2ccc(Cl)cc2)c1[N+](=O)[O-],-0.04
Cc1ccc2nc3sc(C(=O)O)cc3cc2c1,0.3
Cc1csc(C(=O)O/N=C/c2ccc(Cl)cc2Cl)c1,0.04
COc1oc(-c2ccc(F)cc2)nc1C(F)(F)F,4.7*
Cc1ccc(C2C=C(c3ccc(Cl)cc3)Nc3nc(NS(C)(=O)=O)nn32)cc1 (stereo not given),2.5
Nc1nc2nc(-c3cccc(Br)c3)cc(C(F)(F)F)n2n1,4.9*
Cn1c(=O)c2[nH]c(N3CCC(C(=O)O)CC3)nc2n(C)c1=O,1.6
Cc1ccc(-c2cc(NC3=CC(=O)CC(C)(C)C3)n[nH]2)cc1,3.7*
SMILES,Dicer processing
O=[N+]([O-])c1ccc(Oc2ccc(Oc3ccc([N+](=O)[O-])cn3)c(-c3ccccc3)c2)nc1,-0.69
CCC1C2=C(CC(C)(C)CC2=O)Nc2c1c(C)nn2-c1ccccc1 (stereo not given),-2.6
COC(=O)C1CCN(C(=O)Cn2cnc3c2c(=O)n(C)c(=O)n3C)CC1,4.6*
O=C(Oc1cc(Cl)cc(Cl)c1)c1cccc(C(F)(F)F)n1,0.17
O=C(O)c1ccc(Nc2ccnc3cc(Cl)ccc23)cc1,1.6
COc1ccc(Br)cc1/C=N/Nc1nccc(C(F)(F)F)n1,1.1
CCOC(=O)CSc1nc(C)c2ccccc2n1,0.21
Cc1c(C#N)c(SCc2c(F)cccc2Cl)nc2ccccc12,-1
CC(=O)Nc1nc(C)c(-c2csc(Nc3ccccn3)n2)s1,-0.82
Cc1nc(C)c(-c2csc(Nc3ccc(N(C)C)cc3)n2)s1,4.1*
Cc1cccc(Cl)c1NC(=S)N1CCCC1,-1.5
CCCSc1ccc2c3c(cccc13)C(=O)N(c1ccccc1)C2=O,-1.1
CCOC(=O)CSC1=C(C#N)C(c2ccc(C(C)C)cc2)CC(=O)N1 (stereo not given),0.12
COc1ccc(C2C(C(=O)OC(C)C)=C(C)Nc3ncnn32)c(OC)c1 (stereo not given),-1.2
CC(C)(C)NC(=O)c1nn2c(c1Cl)NC(c1ccco1)CC2C(F)(F)F (stereo not given),3.2*
Cc1nnc2c(N3CCN(Cc4ccccc4)CC3)nc3ccccc3n12,-0.28
CC(=O)N1c2ccccc2NC2=C(C(=O)CC(C)(C)C2)C1c1cccc(F)c1 (stereo not given),1.5
Nc1cc(=O)nc(SCc2ccccc2)n1-c1ccc(F)cc1,1.3
CCN(CC)C(=O)/C(C#N)=C/c1cc(O)c(O)c([N+](=O)[O-])c1,3.8*
N#Cc1c(=O)c2ccccc2n2c1[nH]c1ccccc12,-1.4
CN=C(Nc1ccc(C)cc1C)SC,0.13
CCCCCCCC1N[C@H](C(=O)O)CS1 (stereo not given in full),-1.2
CN(CCc1ccccn1)C(=O)Nc1ccccc1,41
NS(=O)(=O)c1ccc(CNS(=O)(=O)Cc2ccccc2)cc1,-0.27
O=S(=O)(NNc1cnc2ccccc2n1)c1ccccc1C(F)(F)F,0.49
SMILES,Dicer processing
CNS(=O)(=O)c1ccc2c(c1)Cc1cc(S(=O)(=O)NC)ccc1-2,0.52
C=CCSc1ncnc2c1sc1nc(C)cc(C)c12,3.1*
CCOc1ccc(NC2CC(=O)N(c3ccc(OC)cc3OC)C2=O)cc1 (stereo not given),-1.9
C=CCSc1nnc(-c2ccc(C(C)(C)C)cc2)n1C,30
CN(C)/C=C1/N=C(c2ccccc2)OC1=O,1.1
Cc1noc2ncnc(SCC(=O)Nc3cc(Cl)cc(Cl)c3)c12,-1.1
O=C(c1ccc2c(c1)OCO2)N1CCN(Cc2ccc3c(c2)OCO3)CC1,-0.91
COc1ccccc1-n1c(SCC(N)=O)nc2c(c1=O)C1(CCCCC1)Cc1ccccc1-2,3.2*
COc1ccc(/C(O)=C2\C(=O)C(=O)N(CCCn3ccnc3)C2c2ccc(N(C)C)cc2)cc1 (stereo not given),-0.28
Cc1nnc(NC(=O)CCC(=O)O)s1,0.99
